Out of some 360,000 compounds screened, about 2,600 (0.72%) were called active.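 Rule for the calls: active = inhibition of the luminescence signal of 40% or more relative to plate controls, in a single-dose primary screen at 18.75 µM; inactive = the rest.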 What follows is part of a selection rich in actives, with near analogues and random picks from the rest.
Assay: HIF-2a reporter inhibitors, primary screen, luminescence, 786-0 RCC cells (AID 624352)
Conditions: 786-0 RCC cells HIF-2a reporter, luciferase luminescence, overnight; at 18.8 µM; stronger effect = higher value

| Structure (SMILES) | inhibition |
| --- | --- |
| O=C(CCl)Nc1cccc(CP(=O)(c2ccccc2)c2ccccc2)c1 | 44.2% (active) |
| Cc1ccc(C(=O)Nc2c(-c3ccccc3)[nH][nH]c2=O)cc1 | -3.55% (inactive) |
| O=C(C[n+]1ccc2c(c1)nnn2-c1ccccc1)c1ccc(Cl)cc1 | -14.6% (inactive) |
| COc1cc(/C=C(/NC(=O)c2ccc(Cl)cc2Cl)C(=O)O)cc(OC)c1OC | 12.9% (inactive) |
| COc1ccc(CCNC(=O)Nc2ccc3c(c2)c(=O)n(C)n3C)cc1OC | 3.46% (inactive) |
| Cc1cc(-c2n[nH]c(=S)n2/N=C/C(Br)=C/c2ccccc2)n[nH]1 | 87% (active) |
| CC(C)C(C(=O)NC1CCCCC1)N(CC1CCCO1)C(=O)CNS(=O)(=O)c1ccc(F)cc1 (stereo not drawn) | 12.1% (inactive) |
| Cc1cc(Cl)c(S(=O)(=O)N(C)C)cc1OCC(N)=O | 7% (inactive) |
| N#C/C(=C/c1cccc([N+](=O)[O-])c1)c1nnc2n1CCCCC2 | 40.7% (active) |
| CC=CCn1c(SCCCc2ccccc2)nc2c1c(=O)[nH]c(=O)n2C | 3.87% (inactive) |
| CCOc1ccc(CN2CCN(Cc3ccc4cc(F)ccc4n3)CC2CCO)cc1 (stereo not drawn) | 12.7% (inactive) |
| C[C@H](O)[C@@H]1C(=O)N2CCc3ccc(N4CCOCC4)cc3[C@@H]2C[C@@H]1N(C)C(=O)C(C)(C)C | -9.89% (inactive) |
| COc1ccc(C2/C=C\CN(CC(C)C)CC(=O)N2Cc2ccc(F)cc2)cc1 (stereo not drawn) | 4.31% (inactive) |
| C=C(C)C(=O)O[C@H]1C/C(C)=C\C(=O)/C=C(\C)[C@H](O)[C@@H]2OC(=O)C(=C)[C@@H]21 | 92.8% (active) |
| O=C(CNC(=O)c1cc(S(=O)(=O)N2CCOCC2)ccc1N1CCCC1)Nc1ccc(F)c(F)c1 | 3.34% (inactive) |
| CCOCCCN(C(=O)Cn1nnc(-c2ccc(OC)c(OC)c2)n1)C(CC)C(=O)NC1CCCC1 (stereo not drawn) | 18.1% (inactive) |
| NC1=CC(=O)C(=O)c2cccnc21 | 54.7% (active) |
| Cc1ccc(S(=O)(=O)N(C)C)cc1NC(=O)COC(=O)C1COc2ccccc2O1 (stereo not drawn) | 3.99% (inactive) |
| CN(C(=O)c1cccc(NC(=O)Cc2cccc(NC(=O)C3CCCN(C(=O)C4CC4)C3)c2)c1)C1CCC1 (stereo not drawn) | 11.8% (inactive) |
| CCN(C(=O)CSc1nnnn1-c1ccccc1OC)C1CCS(=O)(=O)C1 (stereo not drawn) | -1.01% (inactive) |

| Structure (SMILES) | inhibition |
| --- | --- |
| CCOC(=O)N1CCC(=NNC(N)=O)CC1 | 9.05% (inactive) |
| O=C(Cc1ccc(Cl)cc1)NCc1nc(-c2ccccc2)no1 | 8.68% (inactive) |
| Cc1[nH]c2ccc(S(N)(=O)=O)cc2c1C | 11.6% (inactive) |
| CC(C)(C)C(=O)NC(NC(=S)Nc1ccc(S(N)(=O)=O)cc1)C(Cl)(Cl)Cl (stereo not drawn) | 5.45% (inactive) |
| CCNC(=O)C1(C)CCCN(C(=O)c2ccc3ccccc3n2)C1 (stereo not drawn) | 3.52% (inactive) |
| CC(C)COc1ccc(C(=O)NNC(=O)CCC(=O)c2cccs2)cc1 | -5.7% (inactive) |
| CCN1CCC(O)(/C=C/c2ccc(C)cc2)C(C(=O)/C=C/c2ccc(C)cc2)C1 (stereo not drawn) | 66.8% (active) |
| CCOC(=O)CNc1nc(Cl)nc(Nc2ccc(OC)cc2OC)n1 | 12.9% (inactive) |
| COc1ccccc1-n1nnnc1S(=O)(=O)Cc1ccc(Cl)cc1 | 86% (active) |
| COCCN(C(=O)CCC(=O)Nc1nccs1)C(C(=O)NC(C)(C)C)c1ccc(Cl)cc1 (stereo not drawn) | 5.58% (inactive) |
| Cc1ccc2c(c1)N(CC(=O)N1CCOCC1)C(=O)CO2 | 7.44% (inactive) |
| Cc1ccc(OCC(=O)c2cc(C)n(Cc3ccco3)c2C)c([N+](=O)[O-])n1 | 48.1% (active) |
| O=C(CNCc1ccco1)Nc1cc(S(=O)(=O)N2CCOCC2)ccc1N1CCCC1 | 12.6% (inactive) |
| O=C(CN1C(=O)/C(=C\c2ccc(C(F)(F)F)cc2)Sc2ccccc21)NCc1ccco1 | -23.3% (inactive) |
| Cc1ccc(SCCC(=O)NC(C(C)C)C(C)C)cc1 | 23.2% (inactive) |
| CCN(CC)CC(=O)Nc1nn(-c2ccccc2)nc1C(N)=O | 4.53% (inactive) |
| O=C(Nc1ccc2c(c1)OCCO2)C1CCCC1 | 41.3% (active) |
| O=C1NC(=O)C(CCc2ccccc2)(c2ccccc2)N1 (stereo not drawn) | 17.5% (inactive) |
| Cc1cccc(NC(=O)c2nc(S(=O)(=O)Cc3ccccc3)ncc2Cl)c1 | 86.7% (active) |
| Cc1cc(C)c2c(NC(=O)C3CC3)nn(C)c2n1 | 0.567% (inactive) |

| Structure (SMILES) | inhibition |
| --- | --- |
| NC(N)=Nc1nc2ccc(Br)cc2c(=O)[nH]1 | -20.2% (inactive) |
| COc1ccc(CNC(=O)COc2ccccc2C(=O)c2cnn(-c3ccccc3)c2)cc1OC | -184% (inactive) |
| c1ccc(-c2ccnc3nc(-n4cccc4)nn23)cc1 | -8.27% (inactive) |
| OCCCNC(c1ccccc1)c1ccc(O)cc1 (stereo not drawn) | 1.29% (inactive) |
| CN(C)/C=C(/C(=O)c1ccccc1)S(=O)(=O)c1ccc(Cl)cc1 | -9.32% (inactive) |
| CCc1ccc(Oc2nc([N+](=O)[O-])nn2C)cc1 | -0.728% (inactive) |
| CC1(C(=O)NS(=O)(=O)c2cccc(OC(F)F)c2)CCN1C(=O)COc1ccc(Cl)cc1 (stereo not drawn) | 6.16% (inactive) |
| C[C@H](CO)N1C[C@H](C)[C@@H](CN(C)C(=O)c2cccc(F)c2)Oc2cc(-c3cncnc3)ccc2S1(=O)=O | 9.48% (inactive) |
| O=C(Nc1ccc2c(c1)OCO2)C1CC1(Cl)Cl (stereo not drawn) | -154% (inactive) |
| OC(c1cc(Cl)cc(Cl)c1)c1ncc(-c2ccccc2C(F)(F)F)[nH]1 (stereo not drawn) | 14.7% (inactive) |
| CC(C)(C)c1ccc(Oc2ccc(N)cc2)cc1 | 94.1% (active) |
| CN(CCC(=O)Nc1cc(S(=O)(=O)N(C)C)ccc1Cl)CC(=O)Nc1ccc(F)cc1 | 11.6% (inactive) |
| CC(C)[C@H](NC(=O)c1ccccc1F)C(=O)Nc1cccc(S(=O)(=O)N2CCOCC2)c1 | 6.68% (inactive) |
| CCN(CC)c1ccc(NC(=O)CCc2nnc3ccc(N4CCCCC4)nn23)c(C)c1 | -2.16% (inactive) |
| O=C(COC(=O)CN1C(=O)C2CCCCC2C1=O)Nc1ccc(F)c(F)c1F (stereo not drawn) | 15.9% (inactive) |
| CC[C@]1(c2ccccc2OC)C(=O)N(C(=O)OC)N1C(=O)OC | 18.5% (inactive) |
| COc1ccccc1C(=O)Nc1nc2nc(-c3ccccc3)cc(=O)n2[nH]1 | 4.83% (inactive) |
| Cc1ccc(CC(=O)N(C)CC(=O)N(CC(C)C)c2c(N)n(CC(C)C)c(=O)[nH]c2=O)cc1C | 10.3% (inactive) |

From PubChem BioAssay AID624352 (Sanford-Burnham Center for Chemical Genomics, 2012)
